This is a sample that favours compounds with a hit; in the whole collection about 6% have one here.
D1 ag: Allosteric Agonists of the Human D1 Dopamine Receptor: qHTS | D(1A) dopamine receptor (Homo sapiens), P21728 | HEK293 T-REx D1 cells, calcium flux, agonist mode | AID 504660, 2011 | actives 1% (n = 360,000) | activation, % at 2 µM; in the data active means activation above about 30%; further: 0% is about no effect
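Agonism was scored from calcium flux recorded over 180 s (1 read/s) after pintool compound addition, following a 10-cycle baseline. Cells were inducible force-coupled HEK293 TREx D1, plated overnight at 30 C and loaded with no-wash calcium dye.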
D1 antag: Antagonist of Human D 1 Dopamine Receptor: qHTS; HEK293 TREx D1 cells, calcium flux, dopamine EC80; stronger effect = lower value; D(1A) dopamine receptor (Homo sapiens), P21728; actives 3.2% (n = 360,000); activity change, negative = inhibition, % at 10 µM; in the data active means activity change below about -30%; further: on the % scale 0 is the no-effect control and ±100 the full control effect
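Inducible Hek293 Trex D1 cells (tetracycline, overnight, 30 C). Calcium dye 30–90 min RT. Antagonist mode: EC80 dopamine added after 180 s compound read.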
DRD3 antagonist: qHTS of D3 Dopamine Receptor Antagonist: qHTS | D3R cells, DiscoveRx beta-arrestin luminescence, antagonist mode; stronger effect = lower value | max response, negative = inhibition, % | actives 2.5% (n = 360,000) | AID 652054, 2013; in the data active means max response below about -50%; inconclusive means no clear call, values can overlap the other calls; further: on the % scale 0 is the no-effect control and ±100 the full control effect
Target sequence (P35462 whole entry, looked up): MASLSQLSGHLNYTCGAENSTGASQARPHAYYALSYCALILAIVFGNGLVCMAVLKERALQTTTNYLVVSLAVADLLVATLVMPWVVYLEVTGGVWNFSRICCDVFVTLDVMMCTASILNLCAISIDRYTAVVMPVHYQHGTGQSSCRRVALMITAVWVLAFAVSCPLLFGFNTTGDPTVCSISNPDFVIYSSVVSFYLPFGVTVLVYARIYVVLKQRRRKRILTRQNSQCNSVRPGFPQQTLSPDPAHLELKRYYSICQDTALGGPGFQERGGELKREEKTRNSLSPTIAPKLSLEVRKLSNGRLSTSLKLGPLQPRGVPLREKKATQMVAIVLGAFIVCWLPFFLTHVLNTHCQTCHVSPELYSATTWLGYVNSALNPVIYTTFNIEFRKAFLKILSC
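Cells expressing the human receptor were seeded at 1500 cells/well, incubated overnight at 37 degrees C in 5% CO2, then exposed to library compounds with dopamine controls for 90 minutes at 37 degrees C before luminescent detection.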
D1 potentiator: Potentiators of Human D1 Dopamine Receptor: qHTS | HEK293 TREx D1 cells, calcium flux, dopamine EC20 potentiation | potentiation, % at 10 µM | actives 0.036% (n = 360,000); in the data active means potentiation above about 30%; further: 0% is about no effect
DRD3 agonist: qHTS of D3 Dopamine Receptor Agonist: qHTS. max activation, %. AID 652048, 2013. D(3) dopamine receptor (Homo sapiens), P35462. D3R DiscoveRx beta-arrestin cells, luminescence, 90 min. actives 0.58% (n = 410,000); in the data active means max activation above about 30%; further: 0% is about no effect
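Cells at 1500/well, incubated overnight, then treated with pinned compounds (dopamine as control) for 90 min at 37 degrees C. DiscoveRx reagent added for 30 - 60 minutes at room temperature; luminescence read.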
An asterisk follows results filed as active; ? = inconclusive; · = not tested or not shown; ! = a repeat was not active.

SMILES | D1 ag | D1 antag | DRD3 antagonist | D1 potentiator | DRD3 agonist
Cc1cc(Br)ccc1NC(=O)CSc1c2c(nc3ccccc13)CCC2 | -1 | 10 | · | -1 | -10
COc1cccc(-c2c(C(=O)N/N=C/c3cccs3)nnn2-c2nonc2N)c1 | 61* | 33 | -13 | 10 | 5
COc1ccc(CCNCc2ccccc2N2CCCC2)cc1 | 1 | 10 | 5 | 2 | -6
Cc1ccc(C)c(N2CCN(c3nc4ccccc4c4nc(CCn5nc(C)cc5C)nn34)CC2)c1 | 0 | 0 | · | -3 | 4
CCN(Cc1ccccc1)C(=O)c1cccc(S(=O)(=O)N2CCN(c3ccccc3)CC2)c1 | 5 | 22 | 3 | -1 | -12
COc1ccc2nccc(/C=C/c3ccnc4ccc(OC)cc34)c2c1 | 6 | 25 | 18 | 1 | 7
Cc1ccccc1C(=O)NNc1ncnc2c1cnn2-c1cccc(Cl)c1 | -1 | 19 | · | 2 | 4
CCc1ccc(C(=O)c2cnc3ccc(F)cc3c2S(=O)(=O)c2ccccc2)cc1 | 2 | -42* | · | -7 | -2
O=C(NC1CCCC1)C(c1ccc(Cl)cc1)N1CCN(C2CCCCC2)CC1 (stereo not drawn) | 0 | 4 | -6 | 4 | -17
CCn1c(NCc2ccco2)nc2ccccc21 | -1 | 22 | -10 | -7 | 0
COc1ccc(OCC(=O)Nc2cc(-c3nc4ccccc4o3)ccc2Cl)cc1 | 0 | -12 | · | -2 | -6
CC1=Nc2cc(C(=O)N3CCCCC3)ccc2Sc2ccc(C)cc21 | 12 | -44*! | 1 | -6 | 4
O=C(Nc1cccc(F)c1)c1cc(S(=O)(=O)N2CCOCC2)cs1 | 7 | -84* | -5 | -1 | -13
COc1ccc(C)cc1-n1nnnc1SCc1nc(N)nc(N(C)C)n1 | · | · | 4 | · | 0
S=c1[nH]nc(-c2cc(-c3ccccc3)n[nH]2)n1/N=C/C(Br)=C/c1ccccc1 | 0 | 7 | -67* | -6 | -16
CCOC(=O)N1CCC(N(C(=O)Nc2cccc(OC)c2)C(C)CC)CC1 (stereo not drawn) | 0 | 42 | 9 | 8 | -8
COC(=O)Nc1ccc(SCC(=O)c2cccc([N+](=O)[O-])c2)cc1 | 6 | -13 | -60* | -8 | -5
O=CNc1cc(-c2cccc(F)c2)cn2c(-c3ccc(F)c(Cl)c3)cnc12 | · | · | -7 | · | 0
COC(=O)c1ccccc1NC(=O)CN1CCOCC1 | 2 | 1 | 7 | -1 | 1
Cc1nn(-c2ccccc2)c(Cl)c1C(=O)OC(C)C(=O)Nc1ccc2c(c1)OCO2 (stereo not drawn) | 0 | -71* | 19 | 7 | 0
O=C(CSc1ncc2c(n1)-c1cc(Cl)ccc1N(Cc1ccccc1F)S2(=O)=O)Nc1cccc(C(F)(F)F)c1 | 8 | 3 | · | -4 | -13
CCOP(=O)(OCC)C(NC(=O)Nc1ccccc1)C(N)=O (stereo not drawn) | 4 | -32* | 7 | 0 | 8
[O-][N+](=Cc1c(Cl)cccc1Cl)CC1(O)CCCCC1 | · | · | 3 | · | 3
CC1=C(C(=O)Nc2ccccc2)C(c2cccnc2)n2nc(SCc3ccccc3Cl)nc2N1 (stereo not drawn) | -1 | -35* | · | -1 | -12
CN1CCN(S(=O)(=O)c2ccc(NC(=S)NC(=O)c3ccc(Cl)cc3)cc2)CC1 | 30* | -57* | 8 | -16 | 7
SMILES | D1 ag | D1 antag | DRD3 antagonist | D1 potentiator | DRD3 agonist
COC(=O)C1CCN(Cc2cn(Cc3ccccc3)nc2-c2cc3ccccc3o2)CC1 | 6 | -5 | -25 | 2 | 23
COc1ccc(-n2c(=O)c3ccc(C(=O)NCc4ccc(C)cc4)cc3n(Cc3ccc(Cl)cc3)c2=O)cc1 | 3 | 9 | · | 1 | 5
COc1cc(Cl)c(C)cc1NC(=O)CN(C)Cc1cccc(OC)c1OC | 50* | 10 | 13 | -8 | 3
Cc1cc(C)c(O)c(NC(=S)NC(=O)Cc2ccccc2)c1 | 33* | -11 | 2 | 2 | 8
O=C(N/N=C/c1cc(Cl)ccc1O)C(=O)Nc1ccccc1OC(F)(F)C(F)F | 19 | -5 | -2 | 8 | 9
CC(=O)Nc1cccc(NC(=O)c2ccc(COc3ccccc3)cc2)c1 | 36* | 6 | -6 | · | 11
CSc1nn(Cc2ccc(C)cc2)c(N)c1S(=O)(=O)c1ccccc1 | 4 | -7 | · | 1 | 4
CN(C)c1ccc(NC(=O)CN2CCC(C(=O)c3ccc(F)cc3)CC2)cc1 | 2 | -10 | -82* | -2 | -27
Oc1ccccc1N=Nc1nc(-c2ccccc2)c(-c2ccccc2)[nH]1 | 0 | 1 | -72* | 2 | -37
COc1cccc(CC(=O)OC(C)C(=O)Nc2ccc(Cl)cn2)c1 (stereo not drawn) | 4 | -35* | -29 | -2 | -1
CCc1nn(CC(=O)N2CCN(c3ccc(OC)cc3)CC2)c(=O)c2cc3occc3n12 | 0 | 2 | 8 | -2 | 34*
CC(=O)C1=C(c2ccc(Br)cc2)C(=O)c2ccccc2C1=O | 1 | 14 | -87* | -1 | -13
COc1ccc(-c2cnc(N)n2CC2CCCO2)cc1 (stereo not drawn) | 0 | 5 | ? | 6 | -13
O=C1C(Cc2ccccc2)Nc2ncnc(N3CCN(c4ccccc4)CC3)c2N1Cc1ccc(Cl)cc1 (stereo not drawn) | 1 | -2 | -128* | -6 | -45
CCOc1ccccc1C(=O)N(Cc1cc(OC)c(OC)c(OC)c1)c1ccccn1 | -1 | -3 | · | 1 | 1
COC(=O)c1nc2n(n1)C(c1cccc(Cl)c1)C(C(=O)Nc1ccccc1OC)=C(C)N2 (stereo not drawn) | 4 | 4 | · | -1 | 3
Cn1cccc1-c1cc2n(n1)CCC(=O)N2CC(=O)Nc1ccc(F)cc1Cl | -2 | -17 | · | -1 | 2
Cc1ccc(NC(=O)Nc2ccc3c(c2)N(C)C(=O)CS3)cc1C | 20 | -44* | 5 | · | 1
COc1ccc(C2C=C(c3ccc(Cl)cc3)Nc3nc(NC(C)=O)nn32)cc1 (stereo not drawn) | 40* | -3 | · | -5 | ·
COC(=O)c1ccc(NC(=O)N2CCC(CN3CCc4ccccc4C3)CC2)cc1 | 24 | -8 | · | -1 | -21
Oc1c(Br)cc(Br)cc1C=NCc1ccccc1 | 4 | -14 | -57* | -2 | -28
CCN(CC)c1ccc(/C=c2\sc3nc4ccccc4n3c2=O)c(O)c1 | 179* | -38* | 68 | 0 | 6
CCOc1ccc(NC(=O)C2Cc3ccccc3N2C(=O)c2ccccc2)cc1 (stereo not drawn) | 1 | -2 | · | 0 | -1
COc1cccc(C(=O)Oc2c(Br)cc(Br)cc2/C=N/NC(=O)c2cc(C)[nH]n2)c1 | 10 | -32* | -12 | -3 | -3
COc1ccccc1NC(=O)c1cc2c(=O)oc3ccc(C)cc3c2s1 | 1 | 1 | · | -3 | 3
CC(C)Oc1ccc(C(=O)N/N=C/c2ccc(-c3ccc(S(=O)(=O)Nc4ncccn4)cc3)o2)cc1 | 2 | -22 | -55* | 0 | 5
COc1ccc(CN=Cc2[nH]c3ccc(Br)c(Cl)c3c2O)cc1 | 2 | 1 | -74* | -6 | 4
O=C(NC1CCCCC1)c1ccc(CS(=O)Cc2ccccc2Cl)o1 (stereo not drawn) | -1 | -64* | 3 | -2 | 5
